# Data: PubChem BioAssay (NCI)
# Where “and” joins values, the source holds several entries; their conditions need not be identical. Identical values can stand only once. This is part of a sample that, as a whole, favours compounds with a hit. Of some 83,000 tested, about 20% had one in any assay.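 Growth was measured after 48 h exposure to one concentration of compound in 96-well plates. Values under 10 count as active.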 Calls of active or inactive are those of the source.
# Test system: HL-60(TB) leukemia
# Experiment: NCI-60 one-dose screen, 48 h (100 = growth as untreated, 0 = no growth, -100 = all killed)
# Details: 10 µM unless noted
row,Compound,growth
1,Cc1ccc(NC(=O)CN2CCOCC2)cc1Cl,74.2% (inactive)
2,O=c1oc2ccc(-c3ccc(F)cc3F)cc2c(=O)n1-c1ccc(Cl)c(C(F)(F)F)c1,1.69% (active)
3,O=C1/C(=C/c2ccc(F)cc2)COc2ccc(O)c(O)c21,-17% (active)
4,CC(=O)N(N=Nc1ccccc1)c1cccc2ccccc12,116% (inactive)
5,NS(=O)(=O)c1ccc(CCNC(=O)/C=C/c2ccc(Cl)cc2)cc1,89.1% (inactive)
6,O=C1c2ccc3c4c5ccc(c24)C(=O)N1CCCOCCCCOCCCNCc1ccc(cc1)CNCCCOCCCCOCCCN(C3=O)C5=O,-61.1% (active)
7,O=C(C(=Cc1ccccc1)C(=O)c1ccccc1)c1ccccc1,13% (inactive) and 110% (inactive)
8,Cc1cc(C(=O)c2ccc(Cl)cc2)ccc1O,147% (inactive)
9,Cn1c(=O)cc(NC(=O)CN2CCN(c3cc4c(cc3F)c(=O)c(C(=O)O)cn4C3CC3)CC2)[nH]c1=O,98.2% (inactive)
10,CCOC(=O)c1ccc2c(c1)nc(-c1ccc(Cl)cc1)n2-c1cc(C(C)(C)C)[nH]n1,-14.7% (active)
11,CC[C@@]1(O)C(=O)OCc2c1cc1n(c2=O)Cc2c-1nc1ccccc1c2/C=N/OC(C)(C)C,-29% (active)
12,COc1cccc2c1C=C1CCCCC3=Cc4c(OC)cccc4OC13O2,19.1% (inactive)
13,OC(Cc1cccnc1)c1ccccc1 (centres undefined),64.3% (inactive)
14,Cn1cccc1C(=O)C1C(c2cccc([N+](=O)[O-])c2)C2C3CCCCC3CN2C12C(=O)Nc1ccc(Cl)cc12 (centres undefined),17.8% (inactive)
